Measured values as given in ChEMBL document CHEMBL1961873, “Compounds: GSK PKIS; Assays: Nanosyn kinase panel” (2012).
Several values for one entry are separate records, joined by “and”; a condition that tells them apart may be missing. Equal entries are not always repeated.

Tested on: Leucine-rich repeat serine/threonine-protein kinase 2 (Homo sapiens), Q5S007 [G2019S]
Settings: at 0.1 µM

Chain of Leucine-rich repeat serine/threonine-protein kinase 2 (Homo sapiens), Q5S007 [G2019S] (Q5S007 whole entry G2019S): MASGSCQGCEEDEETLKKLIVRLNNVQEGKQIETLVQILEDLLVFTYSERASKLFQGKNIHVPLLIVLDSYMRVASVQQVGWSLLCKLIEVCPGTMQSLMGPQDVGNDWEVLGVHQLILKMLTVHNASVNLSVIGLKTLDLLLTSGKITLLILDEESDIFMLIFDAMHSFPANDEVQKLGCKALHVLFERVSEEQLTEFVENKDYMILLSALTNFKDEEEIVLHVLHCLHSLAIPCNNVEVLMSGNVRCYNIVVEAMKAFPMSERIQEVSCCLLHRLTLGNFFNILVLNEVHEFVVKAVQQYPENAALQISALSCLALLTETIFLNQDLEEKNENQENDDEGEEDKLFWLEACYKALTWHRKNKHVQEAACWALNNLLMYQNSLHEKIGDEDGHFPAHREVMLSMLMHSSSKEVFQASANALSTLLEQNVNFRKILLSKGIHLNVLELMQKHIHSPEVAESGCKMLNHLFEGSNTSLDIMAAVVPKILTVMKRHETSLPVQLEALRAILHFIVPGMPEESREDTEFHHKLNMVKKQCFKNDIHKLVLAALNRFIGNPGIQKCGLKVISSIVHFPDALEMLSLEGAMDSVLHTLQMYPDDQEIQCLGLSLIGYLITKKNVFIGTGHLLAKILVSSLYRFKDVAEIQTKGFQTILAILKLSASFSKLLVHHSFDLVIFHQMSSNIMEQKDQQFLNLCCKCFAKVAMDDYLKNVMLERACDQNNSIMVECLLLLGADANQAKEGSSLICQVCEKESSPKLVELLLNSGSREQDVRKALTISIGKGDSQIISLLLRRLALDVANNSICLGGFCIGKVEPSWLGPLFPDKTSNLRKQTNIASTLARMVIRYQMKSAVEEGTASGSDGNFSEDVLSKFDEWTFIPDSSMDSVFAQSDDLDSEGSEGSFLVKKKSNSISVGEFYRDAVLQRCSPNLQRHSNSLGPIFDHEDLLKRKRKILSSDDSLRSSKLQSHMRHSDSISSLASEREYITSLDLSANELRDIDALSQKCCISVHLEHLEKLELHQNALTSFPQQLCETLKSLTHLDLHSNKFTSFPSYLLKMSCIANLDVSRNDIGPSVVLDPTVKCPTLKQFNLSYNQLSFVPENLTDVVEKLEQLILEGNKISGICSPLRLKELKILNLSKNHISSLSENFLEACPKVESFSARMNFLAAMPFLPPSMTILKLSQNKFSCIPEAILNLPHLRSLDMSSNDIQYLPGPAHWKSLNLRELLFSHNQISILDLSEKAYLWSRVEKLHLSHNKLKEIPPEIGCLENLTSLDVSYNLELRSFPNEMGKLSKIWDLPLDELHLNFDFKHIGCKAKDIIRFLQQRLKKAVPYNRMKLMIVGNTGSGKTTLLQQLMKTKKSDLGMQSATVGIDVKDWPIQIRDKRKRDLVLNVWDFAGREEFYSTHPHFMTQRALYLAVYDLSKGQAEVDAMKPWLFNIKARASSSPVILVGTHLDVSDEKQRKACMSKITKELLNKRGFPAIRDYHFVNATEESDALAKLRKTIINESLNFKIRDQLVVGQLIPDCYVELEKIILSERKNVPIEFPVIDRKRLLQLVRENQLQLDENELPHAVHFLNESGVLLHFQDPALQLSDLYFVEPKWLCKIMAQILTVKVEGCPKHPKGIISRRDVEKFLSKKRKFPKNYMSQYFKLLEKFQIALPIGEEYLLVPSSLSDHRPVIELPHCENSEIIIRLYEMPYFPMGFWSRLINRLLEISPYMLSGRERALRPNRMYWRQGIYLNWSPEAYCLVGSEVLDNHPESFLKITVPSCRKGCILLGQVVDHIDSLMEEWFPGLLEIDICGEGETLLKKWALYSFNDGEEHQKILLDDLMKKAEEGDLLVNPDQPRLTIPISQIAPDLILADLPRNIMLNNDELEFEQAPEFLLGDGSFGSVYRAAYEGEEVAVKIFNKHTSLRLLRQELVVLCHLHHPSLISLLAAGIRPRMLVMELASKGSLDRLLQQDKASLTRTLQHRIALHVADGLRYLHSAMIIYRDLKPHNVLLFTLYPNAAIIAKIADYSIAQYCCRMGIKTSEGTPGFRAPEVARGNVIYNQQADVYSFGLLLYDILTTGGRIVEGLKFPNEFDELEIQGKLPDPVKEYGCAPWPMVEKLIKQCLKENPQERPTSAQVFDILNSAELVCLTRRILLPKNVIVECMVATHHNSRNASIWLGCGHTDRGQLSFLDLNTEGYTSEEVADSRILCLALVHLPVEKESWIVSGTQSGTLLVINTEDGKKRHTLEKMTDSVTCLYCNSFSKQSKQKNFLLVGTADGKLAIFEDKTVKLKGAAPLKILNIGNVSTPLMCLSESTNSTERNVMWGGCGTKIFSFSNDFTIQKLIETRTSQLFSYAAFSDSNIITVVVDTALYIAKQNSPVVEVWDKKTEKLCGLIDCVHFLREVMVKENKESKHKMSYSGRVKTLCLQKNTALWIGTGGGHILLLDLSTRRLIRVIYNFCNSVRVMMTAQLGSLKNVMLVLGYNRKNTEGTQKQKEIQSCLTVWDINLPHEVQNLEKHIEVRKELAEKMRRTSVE

Compound	inhibition
CN1CCN(Cc2ccc(-c3cc4ncnc(Nc5ccc(OCc6cccc(F)c6)c(Cl)c5)c4s3)o2)CC1	4.59% and 4.9%
COC(=O)Nc1nc2cc(Oc3ccc(NC(=O)Nc4ccccc4)cc3)ccc2[nH]1	3.61%
NS(=O)(=O)c1ccc(N/N=C2\C(=O)Nc3ccc(C(=O)NCc4ccncc4)cc32)cc1	6.07%
CNC(=O)c1ncccc1Nc1nc(Nc2cc3c(cc2OC)CCCN3C(=O)CN(C)C)nc2[nH]ccc12	65.3%
CS(=O)(=O)CCNCc1ccc(-c2ccc3ncnc(Nc4ccc(OCc5ccccc5)cc4)c3c2)o1	2.93%
Cc1nnc(-c2cccc(-c3ccc(C(=O)NCC4CC4)cc3)c2)o1	4.33%
O=C1Nc2ccccc2/C1=C1\CCc2cc(O)ccc21	22.1%
Cc1cc(O)cc(C)c1/C=C/c1cncc(C(=O)OC(C)(C)C)c1	6.75%
O=C(O[C@H]1CN[C@H](C#Cc2cc3ncnc(Nc4ccc5c(cnn5Cc5ccccc5)c4)c3s2)C1)N1CCOCC1	3.12%
Nc1nccc(-c2c(-c3ccc(F)cc3)ncn2C2CCNCC2)n1	0.34% and 3.78%
CN1CCC(n2cnc(-c3ccc(F)cc3)c2-c2ccnc(NCCO)n2)CC1	4.69%
CC1(C)CC(n2cnc(-c3ccc(F)cc3)c2-c2ccnc(N)n2)CC(C)(C)N1	2.37%
CN1CCC(C(=O)Nc2n[nH]c3nc(-c4ccc(O)cc4)c(Br)cc23)CC1	-0.31% and 1.49%
CN(c1ccc(NC(=O)NCCN2CCOCC2)cc1)c1ccnc(Nc2ccc(CS(C)(=O)=O)cc2)n1	2.66%
COc1cccc(-n2ncc3c(N/N=C/c4ccc(C(=O)NCCN(C)C)cc4)ncnc32)c1	12.5%
CS(=O)(=O)Nc1ccc(-c2cc(-c3ccccc3)cc(C(N)=O)c2N)cc1	3.87%

Compound	inhibition
N#Cc1ccc2c(-c3ccnc(NC4CC4)n3)c(-c3ccc(F)cc3)nn2c1	1.24%
COc1ccccc1-c1cc(/C=C2\C(=O)Nc3ncc(Br)cc32)cc(Br)c1O	13.5%
COc1cc2c(cc1Nc1nc(Nc3cccc(F)c3C(N)=O)c3cc[nH]c3n1)N(C(=O)CN1CCN(C(C)C)CC1)CC2	41.5%
CC(C)c1ccc(-c2cc(-c3c[nH]nc3-c3ccccn3)ccn2)cc1	1.2%
NS(=O)(=O)c1cccc(N/C=C2\C(=O)Nc3ccccc32)c1	6.57%
Nc1ncnc2occ(-c3ccc(NC(=O)Nc4cc(C(F)(F)F)ccc4F)cc3)c12	8.38% and 6.37%
COc1ccc2ncn(-c3cc(O[C@H](C)c4ccccc4C(F)(F)F)c(C(N)=O)s3)c2c1	5.16%
CCOc1ccc2c(-c3ccnc(Nc4cc(OC)cc(C(F)(F)F)c4)n3)cnn2n1	3.62%
COc1cc(N2CCN(C(C)C)CC2)ccc1Nc1nc(Nc2cccc3ncccc23)c2cc[nH]c2n1	24.5%
CS(=O)(=O)Nc1ccc(-c2ccc3c(NC(=O)C4CC4)n[nH]c3c2)cc1	9.88%
CNC(=O)c1cncc(/C=C/c2ccccc2C)c1	4.65%
Cc1cc(O)cc(C)c1/C=C/c1cncc(C(N)=O)c1	3.18%
Fc1cccc(COc2ccc(Nc3ncncc3C#Cc3ccccc3)cc2Cl)c1	4.05%
FC(F)(F)CNc1nccc(-c2cnn3ncccc23)n1	5.03%
CC1=C(C(=O)Nc2ccc3[nH]nc(C)c3c2)C(c2ccc(C(F)(F)F)cc2)CC(=O)N1 (configuration not stated)	9.85%

Tested on: Leucine-rich repeat serine/threonine-protein kinase 2 (Homo sapiens), Q5S007 [G2019S]
Settings: at 1 µM

Compound	inhibition
CN1CCN(Cc2ccc(-c3cc4ncnc(Nc5ccc(OCc6cccc(F)c6)c(Cl)c5)c4s3)o2)CC1	7.45% and 5.92%
COC(=O)Nc1nc2cc(Oc3ccc(NC(=O)Nc4ccccc4)cc3)ccc2[nH]1	4.1%
NS(=O)(=O)c1ccc(N/N=C2\C(=O)Nc3ccc(C(=O)NCc4ccncc4)cc32)cc1	30.8%
CNC(=O)c1ncccc1Nc1nc(Nc2cc3c(cc2OC)CCCN3C(=O)CN(C)C)nc2[nH]ccc12	64.5%
CS(=O)(=O)CCNCc1ccc(-c2ccc3ncnc(Nc4ccc(OCc5ccccc5)cc4)c3c2)o1	7.35%
Cc1nnc(-c2cccc(-c3ccc(C(=O)NCC4CC4)cc3)c2)o1	7.83%
O=C1Nc2ccccc2/C1=C1\CCc2cc(O)ccc21	63.6%
Cc1cc(O)cc(C)c1/C=C/c1cncc(C(=O)OC(C)(C)C)c1	10.9%
O=C(O[C@H]1CN[C@H](C#Cc2cc3ncnc(Nc4ccc5c(cnn5Cc5ccccc5)c4)c3s2)C1)N1CCOCC1	4.15%
Nc1nccc(-c2c(-c3ccc(F)cc3)ncn2C2CCNCC2)n1	4.42% and 3.38%
CN1CCC(n2cnc(-c3ccc(F)cc3)c2-c2ccnc(NCCO)n2)CC1	5.35%
CC1(C)CC(n2cnc(-c3ccc(F)cc3)c2-c2ccnc(N)n2)CC(C)(C)N1	6.19%
CN1CCC(C(=O)Nc2n[nH]c3nc(-c4ccc(O)cc4)c(Br)cc23)CC1	4.77% and 5.48%
CN(c1ccc(NC(=O)NCCN2CCOCC2)cc1)c1ccnc(Nc2ccc(CS(C)(=O)=O)cc2)n1	14.7%
COc1cccc(-n2ncc3c(N/N=C/c4ccc(C(=O)NCCN(C)C)cc4)ncnc32)c1	49.6%
CS(=O)(=O)Nc1ccc(-c2cc(-c3ccccc3)cc(C(N)=O)c2N)cc1	5.66%

Compound	inhibition
N#Cc1ccc2c(-c3ccnc(NC4CC4)n3)c(-c3ccc(F)cc3)nn2c1	-0.08%
COc1ccccc1-c1cc(/C=C2\C(=O)Nc3ncc(Br)cc32)cc(Br)c1O	55.3%
COc1cc2c(cc1Nc1nc(Nc3cccc(F)c3C(N)=O)c3cc[nH]c3n1)N(C(=O)CN1CCN(C(C)C)CC1)CC2	59.8%
CC(C)c1ccc(-c2cc(-c3c[nH]nc3-c3ccccn3)ccn2)cc1	7.15%
NS(=O)(=O)c1cccc(N/C=C2\C(=O)Nc3ccccc32)c1	34%
Nc1ncnc2occ(-c3ccc(NC(=O)Nc4cc(C(F)(F)F)ccc4F)cc3)c12	35.4% and 28.6%
COc1ccc2ncn(-c3cc(O[C@H](C)c4ccccc4C(F)(F)F)c(C(N)=O)s3)c2c1	31%
CCOc1ccc2c(-c3ccnc(Nc4cc(OC)cc(C(F)(F)F)c4)n3)cnn2n1	12.8%
COc1cc(N2CCN(C(C)C)CC2)ccc1Nc1nc(Nc2cccc3ncccc23)c2cc[nH]c2n1	63%
CS(=O)(=O)Nc1ccc(-c2ccc3c(NC(=O)C4CC4)n[nH]c3c2)cc1	15.1%
CNC(=O)c1cncc(/C=C/c2ccccc2C)c1	9.68%
Cc1cc(O)cc(C)c1/C=C/c1cncc(C(N)=O)c1	13.3%
Fc1cccc(COc2ccc(Nc3ncncc3C#Cc3ccccc3)cc2Cl)c1	6.17%
FC(F)(F)CNc1nccc(-c2cnn3ncccc23)n1	9.11%
CC1=C(C(=O)Nc2ccc3[nH]nc(C)c3c2)C(c2ccc(C(F)(F)F)cc2)CC(=O)N1 (configuration not stated)	49.5%
